The record followed here is ChEMBL document CHEMBL4513146, “CO-ADD screening of Karazin Kharkiv National University (Ukraine) compounds”.

Measured potencies and affinities stand elsewhere.

What is called Inhibition is the relative decrease from the control value, in per cent.

The assay has as its system Cryptococcus neoformans. The following applies: Concentration 32 ug.mL-1; ASSAY_TEST Inhibition of Fungal Growth; detection method Resazurin; Absorption (OD600-OD570); plate type 384well; NBS; CORNING #3640.
Take `Cc1ccc(-c2cc3c4nn(CC(=O)NCc5ccc(Cl)cc5)c(=O)n4ccn3n2)cc1C`: the Inhibition was -10.6%.
As for `CC(C)c1nnc2c(SCC(=O)N3CCN(c4ccccc4F)CC3)nc3ccccc3n12`, the Inhibition is -28.6%.
Take `Cc1c(Cl)cccc1NC(=O)CSc1nc2ccccc2n2c(C)nnc12`: the Inhibition is given as -27.73%.
In the case of `CCc1nnc2c(S(=O)(=O)N(Cc3cccc(F)c3)c3cccc(C)c3)cccn12` it was -1.17%.
Consider `CC(C)c1nnc2c(=O)n(CC(=O)Nc3cccc(C#N)c3)c3ccccc3n12`, for which the Inhibition is -33.67%.
As to `O=C(CCc1nnc2c(N3CCCCC3)nc3ccccc3n12)NCc1ccc(Br)cc1`, the Inhibition is on record as -23.12%.
For the molecule `Cc1ccc(-c2cc3c4nn(CC(=O)Nc5ccc(F)cc5Cl)c(=O)n4ccn3n2)cc1`, the Inhibition was -28.25%.
Turning to `COc1cccc(-n2ccn3c(SCc4ccccc4C)nnc3c2=O)c1`, the Inhibition is listed as -11.74%.
In the case of `CCC(Sc1nnc2c(=O)n(-c3ccccc3)ccn12)C(=O)Nc1ccc(OC)cc1OC` (centres undefined) it was -10.74%.
For the molecule `COc1ccc(-c2cc3c4nnc(SCC(=O)NCc5ccc(Cl)cc5)n4ccn3n2)cc1`, the Inhibition is recorded as -28.86%.
With `CCc1cccc(NC(=O)CSc2nnc3c(=O)n(-c4cccc(OC)c4)ccn23)c1` the figure was -2.76%; with `Cc1ccc(Oc2nccn3c(=O)n(CC(=O)Nc4ccc(Br)cc4)nc23)cc1`, -16.67%.
With `Cc1ccc(NC(=O)CSc2nc3ccccc3n3c(C)nnc23)c(Br)c1` the figure was -9.59%; with `CCCCc1ccc(NC(=O)CSc2nc3ccccc3n3c(CC)nnc23)cc1`, -16.72%.
In the case of `O=C(CSc1nc2ccccc2n2cnnc12)NCc1ccccc1Cl` it was -14.6%; in that of `COc1cc(NC(=O)C(C)Sc2nnc3c(=O)n(-c4cccc(OC)c4)ccn23)cc(OC)c1` (centres undefined), -10.32%; in that of `COc1cccc(NC(=O)Cn2nc3c(Oc4cccc(OC)c4)nccn3c2=O)c1`, -0.95%.
In the case of `O=C(Cn1nc2c(N3CCSCC3)nc3ccccc3n2c1=O)NCc1ccccc1`, the Inhibition is reported as -23.77%.
`Cc1ccccc1-c1noc(Cn2nc3ccc(-c4ccccc4)nn3c2=O)n1`: the Inhibition is -15.26%.
With `CCCCOc1ccc(-c2cc3c4nnc(SCC(=O)Nc5cc(F)ccc5C)n4ccn3n2)cc1`, the Inhibition was -31.79%.
For the molecule `Cc1cccc(NC(=O)Cn2nc3ccc(-c4ccccc4)nn3c2=O)c1`, the Inhibition was -14.95%.
With `COc1ccc(-c2cc3c4nn(CC(=O)Nc5ccc(OC)cc5OC)c(=O)n4ccn3n2)cc1`, the Inhibition is reported as -8.54%.
As for `O=C(CSc1nnc2ccc(C(=O)NCc3ccccc3)cn12)Nc1ccccc1Br`, the Inhibition was -20.85%.
With `COc1cccc(-n2ccn3c(SCC(=O)N4CCN(c5ccc(F)cc5)CC4)nnc3c2=O)c1`, the Inhibition was -10.47%.
For the molecule `Cc1cc2nn(CC(=O)NCc3ccccc3)c(=O)n2c(Nc2ccc(C)c(F)c2)n1`, the Inhibition was -3.12%.
In the case of `CSc1cccc(NC(=O)Cn2nc3c(N4CCCC4)nccn3c2=O)c1`, the Inhibition is reported as -5.38%.
For `CCOC(=O)c1ccc(NC(=O)Cn2nc3c(Oc4ccccc4)nccn3c2=O)cc1`, the Inhibition is -7.75%.
Consider `COc1cccc(CN(c2cc(F)cc(F)c2)S(=O)(=O)c2ccc3nnc(C)n3c2)c1`, for which the Inhibition was -5.08%.
Turning to `COc1ccc(-c2cc3c4nnc(SCC(=O)Nc5ccc(C#N)cc5)n4ccn3n2)cc1`, the Inhibition is listed as -17.71%.
Regarding `COc1ccc(-c2cc3c4nn(CC(=O)Nc5cccc(C)c5)c(=O)n4ccn3n2)cc1`, the Inhibition is -17.04%.
In the case of `CC(C)c1ccc(Cn2c(=O)c3sccc3n3c(SCc4cccc(C(F)(F)F)c4)nnc23)cc1`, the Inhibition is listed as -12.8%.
Consider `COC(=O)c1ccccc1NC(=O)CSc1nc2ccccc2n2c(C(C)C)nnc12`, for which the Inhibition is -7.61%.
As for `Cc1ccc(NC(=O)Cn2nc3ccc(SCc4ccc(Cl)cc4)nn3c2=O)c(C)c1`, the Inhibition was -27.61%.
In the case of `CCOc1ccc(-n2ccn3c(SCC(=O)Nc4cc(OC)cc(OC)c4)nnc3c2=O)cc1` it was -7.81%; in that of `COc1ccc(CN(c2cc(C)cc(C)c2)S(=O)(=O)c2cccn3cnnc23)cc1F`, -10.15%; in that of `Cn1c(=O)c2sccc2n2c(=O)n(Cc3ccc(Cl)cc3)nc12`, -19.86%.
With `COc1ccccc1-n1ccn2c(SCc3cccc(F)c3)nnc2c1=O` the figure was -9.16%; with `Cc1cc2nn(CC(=O)Nc3ccccc3F)c(=O)n2c(Nc2ccc(F)c(C)c2)n1`, -5.54%.
Turning to `COc1cccc(CSc2nnc3c(=O)n(-c4ccccc4OC)ccn23)c1`, the Inhibition is given as -5.34%.
